High-throughput results from PubChem.
Compounds with a hit are over-represented: about 3.7% of the library has one in this group of screens.
GPR7 antagonist – human neuropeptides B/W receptor 1 antagonism; P48145; GPR7-expressing cells, fluorescence antagonist assay; inhibition, % at 4.4 µM; 290,000 compounds, 1.1% hits; in the data active = inhibition above about 16%, passing the limit was not always enough;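 note: cells stimulated with the agonist NPW; 0% = agonist with vehicle and 100% = vehicle without agonist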
Target sequence (P48145 whole entry, looked up): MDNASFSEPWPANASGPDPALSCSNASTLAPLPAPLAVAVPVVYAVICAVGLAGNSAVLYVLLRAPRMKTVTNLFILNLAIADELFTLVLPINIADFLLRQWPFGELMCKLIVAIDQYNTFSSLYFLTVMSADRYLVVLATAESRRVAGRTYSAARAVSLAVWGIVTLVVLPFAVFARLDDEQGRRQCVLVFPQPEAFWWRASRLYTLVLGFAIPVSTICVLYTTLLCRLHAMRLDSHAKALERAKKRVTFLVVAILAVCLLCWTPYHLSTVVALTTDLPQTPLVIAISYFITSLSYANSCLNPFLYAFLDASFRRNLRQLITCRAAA
ANO1 block – blocks the mouse calcium-activated chloride channel TMEM16A; Q8BHY3; HEK293 TMEM16A/YFP iodide influx fluorescence, ionomycin; normalized B-score (activity score, 25-100; higher = stronger inhibition) at 10 µM; 310,000 compounds, 1.2% hits;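 active = ratio plate-corrected score three or more library SD toward inhibition, starting fluorescence score within five deviations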;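 note: score derived from kinetic fluorescence span divided by baseline fluorescence per well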
TMEM16A act – activates or potentiates the mouse TMEM16A chloride channel | HEK293 TMEM16A/YFP-H148Q/I152L, iodide quench fluorescence; active compounds read low | AID 623877 | 340,000 compounds, 0.3% hits | B-score at 10 µM | Q8BHY3;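 active = fluorescence-ratio B-score plate-corrected deviation score at least 3 library SD below zero, with starting fluorescence score within 5 deviations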;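 note: channel opened by trigger with iodide after compound preincubation; score built on the fluorescence ratio of max minus min over baseline; more negative score means more quench and so TMEM16A activation or potentiation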
CHT allo act – allosterically activates the human high affinity choline transporter. CHT-expressing cells, membrane potential dye, choline EC20; active compounds read high; LV-AA mutant CHT in HEK293 cells. B-score at 10 µM. 310,000 compounds, 0.49% hits. AID 488977;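 active = initial fluorescence not abnormally high and integrated response B-score, plate-corrected, over 3 SD above library mean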
CHT block – inhibitors of human choline transporter CHT; B-score at 10 µM; 310,000 compounds, 0.86% hits; CHT-expressing cells, membrane potential dye, choline response; active compounds read low; Q9GZV3;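 active = B-score over 3 SD under the library average, and starting fluorescence ratio not unusually high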;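 note: choline stimulus applied at its EC90 after an EC20 pre-addition; B-score computed on integrated fluorescence ratio after choline addition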
Kir21 inh – Kir2.1 (mouse) channel inhibition; 310,000 compounds, 0.85% hits; B-score at 10 µM; HEK293-Kir2.1, FluxOR thallium flux fluorescence; active compounds read low;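 active = fluorescence ratio B-score at or below minus 3 SD of library scores, with starting-brightness B-score within 2 SD, cut at about -4.2 in these data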;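 note: channel flux triggered by added potassium and thallium sulfate stimulus; B-score of peak minus minimum fluorescence over baseline after thallium stimulus; more negative B-score means stronger Kir2.1 block with less thallium influx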
GPR7 antag conf – confirmation of human GPR7 antagonists. 2,400 compounds, 52% hits. inhibition, % at 4.4 µM. shares compounds with GPR7 antagonist. AID 1952. GPR7-expressing cells, calcium fluorescence antagonist mode; in the data active = inhibition above about 24%;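 note: stimulated with the GPR7 agonist NPW; 0% = agonist plus vehicle and 100% = vehicle alone without agonist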
MCHR1 antag – antagonizes human MCHR1, a GPR7 antagonist counter-screen; shares compounds with GPR7 antagonist; MCHR1-expressing cells, fluorescence antagonist assay; inhibition, % at 4.4 µM; 2,400 compounds, 62% hits; in the data active = inhibition above about 22%;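 note: 0% = vehicle with agonist and 100% = vehicle without agonist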
The depositor's hits bear a star; i = inactive; . = no result given.

SMILES	GPR7 antagonist	ANO1 block	TMEM16A act	CHT allo act	CHT block	Kir21 inh	GPR7 antag conf	MCHR1 antag
Cc1ccc(C(=O)CSC2=C(C#N)C(c3ccco3)CC(=O)N2)c(C)c1 (stereo not given)	41*	25*	i	i	i	-0.49	71*	64*
O=C(OCc1ccccc1Cl)c1cccnc1Cl	-3	i	i	i	i	-0.33	.	.
CCn1ncc(CN2CCC(C(=O)Nc3cccc(-c4cccc(F)c4)c3)CC2)c1C	6	i	i	i	i	-0.31	.	.
COc1ccc(CNC(=O)Cn2cc(C)c(=O)[nH]c2=O)cc1	.	.	i	.	.	.	.	.
CCOC(=O)CNC(c1ccccc1)c1cc(Br)ccc1NC(C)=O (stereo not given)	36*	i	i	i	i	-1.1	30*	12
CC(C)(C)c1ccc(C(=O)Nc2c3c(nn2C(C)(C)C)CS(=O)(=O)C3)cc1	26*	i	i	i	i	-0.12	15	23*
Cc1c(C(=O)N2CCN(Cc3ccc4c(c3)OCO4)CC2)sc2ncnc(N3CCN(c4ccccc4F)CC3)c12	75*	i	i	i	i	-1.1	55*	82*
CCN(CC)S(=O)(=O)c1ccc(NC(=O)COc2nc3ccccc3nc2N2CCOCC2)cc1	24*	i	i	i	i	0.22	4	7
O=C(NC1CCCCCCC1)C1c2ccccc2C(=O)N1Cc1cccs1 (stereo not given)	27*	i	i	i	i	2.7	32*	13
Cc1ccc(OCC(=O)Nc2ccc3c(c2)nc(CCN2CCCCC2)n3C)cc1	22*	i	i	i	i	-1.3	-8	7
Cc1ccc2c(c1)c1c(n2CC(O)CNC2CCCCC2)CCCC1 (stereo not given)	32*	i	i	i	i	-7.9*	56*	54*
C[C@H]1CC[C@H]2C(=O)N3[C@H](c4ccccc4Br)[C@@H](C)CC[C@H]3C(=O)N2[C@@H]1c1ccccc1Br	29*	i	.	8.1*	i	-0.12	57*	59*
O=C1NC(=Nc2ccccc2)c2c1cccc2[N+](=O)[O-]	32*	i	i	i	i	-0.06	-4	-14
CCN1CCn2c3c(c4cc(C)ccc42)CCCC31 (stereo not given)	-13	i	i	i	i	-1.7	.	.
Cc1cc(Cl)c2oc(C(=O)N(C)Cc3ccon3)c(C)c2c1	-2	i	i	i	i	-0.5	.	.
CN(C(=O)CN1C(=O)C2C3CC(C(Br)C3Br)C2C1=O)C1CCCCC1 (stereo not given)	23*	i	i	i	i	0.59	39*	4
COc1ccc(NS(=O)(=O)c2ccc(NC(=O)c3ccccc3)cc2)nn1	-11	i	i	i	i	-1.7	.	.
Cc1noc(C)c1CSCC(=O)N1CCN(c2ccc(F)cc2)CC1	0	i	i	i	i	-0.94	.	.
COCCN=C1N[C@@H](c2cccc(C(F)(F)F)c2)C(C(=O)OC)=C(C)N1Cc1ccccc1	.	i	i	i	i	-4	.	17
Cc1ccccc1NC(=O)CN1C(=O)N/C(=C\c2ccccc2OCc2ccc(C(=O)O)cc2)C1=O	0	i	i	i	i	-0.89	.	.
CCCSc1nsc(NC(=O)C(c2ccccc2)c2ccccc2)n1	-11	i	i	i	i	-0.01	.	.
Cc1cccc(NC(=O)CSCC(=O)Nc2ccccc2C(=O)NC2CC2)c1	.	i	i	i	i	-0.81	.	.
CN1CCN(C2=CC3=CC(=C(C#N)C#N)CCC3CC2)CC1 (stereo not given)	59*	.	-41*	.	.	.	76*	90*
COc1ccccc1-c1noc(CCC(=O)Nc2cc(C(F)(F)F)ccc2Cl)n1	23*	i	i	i	i	1.5	15	32*
